We go through 41 compounds from PubChem BioAssay AID1259420 (Broad Institute, 2018).

This assay can be described thus: T. gondii intracellular growth, IFN-gamma absent, dose response, cell-based (AID 1259420).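 Also: host cells were HeLa; final incubation lasted 72 hours.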 Conditions: Toxoplasma gondii growth in host cells, no IFN-gamma.

The campaign covered roughly 1,000 compounds. About 250 (25%) were called active. Not shown: some 31% with an inconclusive outcome. No rule for the calls is given here. Not all results are given here. Measured potencies and affinities stand elsewhere.

With `C[C@H]1[C@H](NC(=O)/C(=N\OC(C)(C)C(=O)O)c2csc(N)n2)C(=O)N1S(=O)(=O)O`, where the note is “at 19.5 µM unless noted”, the max activity was -8.75% [at 1.35 µM] (inactive).

On to `CCS(=O)(=O)N1[C@H](CO)[C@@H](c2ccc(C#Cc3ccccc3F)cc2)[C@@H]1C#N`, for which the max activity (at 19.5 µM unless noted) is 10.1% [at 2.35 µM] (inactive).

In the case of `OC[C@H]1[C@H](c2ccc(C#Cc3ccccc3F)cc2)[C@H]2CN(CC3CCOCC3)CCCCN21`, the max activity (at 19.5 µM unless noted) was 7.1% [at 0.16 µM] (inactive).

Take `CCc1cnc(N2[C@@H](C#N)[C@@H](c3ccc(C4=CCCCC4)cc3)[C@@H]2CO)s1`: where the note is “at 19.5 µM unless noted”, the max activity was -7.27% (inactive).

Regarding `CCS(=O)(=O)N1CC(=O)N2[C@H](CO)[C@@H](c3ccc(-c4cccc(F)c4)cc3)[C@@H]2C1`, the max activity by setting is: (at 0.6 µM) 7.66% (inactive); (at 1.2 µM) -9.75% (inactive).

Regarding `CCc1cnc(N2[C@H](C#N)[C@@H](c3ccc(C#Cc4ccccc4F)cc3)[C@H]2CO)s1`, the max activity (at 10 µM) is 8.24% (inactive) and the max activity (at 19.5 µM) was 32.4% (inactive).

With `OC[C@@H]1[C@@H](c2ccc(C#Cc3ccccc3F)cc2)[C@H]2CN(CC3CCOCC3)CCCCN12`, the max activity (at 19.5 µM unless noted) is 24.4% (inactive).

Regarding `CCC(=O)N1CC(=O)N2[C@@H](CO)[C@@H](c3ccc(C#CCC(C)C)cc3)[C@@H]2C1`, the max activity (at 19.5 µM unless noted) is 8.67% [at 0.3 µM] (inactive).

Turning to `O=C(NC1CCCCC1)N1C[C@@H]2N[C@H](C1)C2c1ccc(-c2ccc(F)cc2)cc1` (stereo not given in full), for the setting “at 19.5 µM unless noted”, the max activity is 22.3% [at 10 µM] (inactive).

As to `COC[C@@H]1CN(CC2CC2)C[C@@]12CCN(CCc1ccccc1)C2`, the max activity (at 19.5 µM unless noted) was 18.3% (inactive).

Consider `N#Cc1cccc(-c2ccc3c(c2)[C@@H]2[C@@H](CCN2C(=O)c2ccccc2F)[C@@H](CO)N3)c1`, for which the max activity (at 19.5 µM unless noted) is -14.2% [at 1.2 µM] (inactive).

For the compound `Cc1ccccc1S(=O)(=O)N1CCCCN2[C@H](CO)[C@H](c3ccc(C#CCN(C)C)cc3)[C@H]2C1`, the max activity (at 19.5 µM unless noted) is 8.8% (inactive).

With `CCN1CC(C(=O)O)CN2CCN(C(=O)c3ccncc3F)CC2C1` (stereo not given), under “at 19.5 µM unless noted”, the max activity was -9.96% [at 1.2 µM] (inactive).

Consider `CC[C@H](C(=O)N1CCCC[C@H]1C(=O)O[C@H](CCc1ccc(OC)c(OC)c1)c1cccc(OCC(=O)NCCNC(=O)COc2cccc([C@@H](CCc3ccc(OC)c(OC)c3)OC(=O)[C@@H]3CCCCN3C(=O)[C@@H](CC)c3cc(OC)c(OC)c(OC)c3)c2)c1)c1cc(OC)c(OC)c(OC)c1`, for which the max activity (at 19.5 µM unless noted) is -10.8% [at 5 µM] (inactive).

With `C1=CC[C@H]2CN(c3ncnc4[nH]ccc34)C[C@H]2C1`, the max activity (at 19.5 µM unless noted) was 15.7% [at 10 µM] (inactive).

`CCN1CCn2c(-c3cccc(F)c3)cnc2C12CCN(c1ncccn1)CC2`: where the note is “at 19.5 µM unless noted”, the max activity is -16.6% [at 2.6 µM] (inactive).

As to `FC(F)(F)C1CN(c2cc(-c3ccccc3)nc3ccccc23)CCO1` (stereo not given), the max activity (at 19.5 µM unless noted) was -8.74% [at 1.2 µM] (inactive).

Turning to `C/C=C/c1ccc(C2[C@H]3CNC[C@@H]2N3Cc2ccc3c(c2)OCO3)cc1` (stereo not given in full), under “at 19.5 µM unless noted”, the max activity is 11.3% (inactive).

As to `Fc1ccc(F)c(CN2[C@@H]3CNC[C@H]2C3c2ccc(-c3ccncc3)cc2)c1` (stereo not given in full), the max activity is -17.4% (inactive) (at 0.16 µM) and -4.19% (inactive) (at 10 µM).

Take `C[C@@H]1CN([C@@H](C)CO)C(=O)Cc2cc(NS(=O)(=O)c3ccc(Cl)cc3)ccc2O[C@@H]1CN(C)C(=O)Nc1ccc(C(F)(F)F)cc1`: the max activity (at 19.5 µM unless noted) is 23.3% (inactive).

On to `CC(C)N1CCC(c2ccnc3c(C(=O)N4CCCN(C)CC4)ncn23)CC1`, for which the max activity (at 19.5 µM unless noted) was -10.4% [at 5 µM] (inactive).

For the compound `N#C[C@H]1[C@@H](c2ccc(-c3cccc(F)c3)cc2)[C@H](CO)N1C(=O)NC1CCCC1`, the max activity is, setting by setting: (at 1.2 µM) -11.5% (inactive); (at 19.5 µM) 14.4% (inactive).

As to `N#C[C@@H]1[C@H](c2ccc(-c3cccc(F)c3)cc2)[C@@H](CO)N1C(=O)NC1CCCC1`, the max activity (at 19.5 µM unless noted) was 22.7% (inactive).

With `COCC(=O)N1[C@H](C#N)[C@H](c2ccc(C#CCC3CCCC3)cc2)[C@@H]1CO`, the max activity (at 19.5 µM unless noted) is 6.51% [at 10 µM] (inactive).

Regarding `N#C[C@@H]1[C@@H](c2ccc(C#Cc3cccnc3)cc2)[C@@H](CO)N1C(=O)NC1CCCCC1`, the max activity (at 19.5 µM unless noted) was -10.9% (inactive).

`C/C=C/c1ccc([C@H]2[C@H](CO)N3C(=O)CN(C(=O)NC4CCCCC4)C[C@@H]23)cc1`: the max activity (at 19.5 µM unless noted) was -12.8% (inactive).

`N#C[C@H]1[C@H](c2ccc(-c3cccc(F)c3)cc2)[C@H](CO)N1C(=O)NC1CCCC1`: where the note is “at 19.5 µM unless noted”, the max activity was 27.1% (inactive).

For `CCC(C)NC(=O)Cn1c(=O)c(S(=O)(=O)c2ccccc2)cc2ccccc21` (stereo not given), the max activity (at 19.5 µM unless noted) was -6.38% [at 1.2 µM] (inactive).

Take `COc1ccc(CN2C[C@@H]3CN(Cc4cnn(C)c4)C[C@H]3C2=O)cc1`: the max activity (at 19.5 µM unless noted) is -13% [at 10 µM] (inactive).

As for `Cc1cccc(S(=O)(=O)N2C[C@H]3[C@@H](c4ccccc42)[C@@H](CO)N3C(=O)c2ccccc2)c1`, the max activity (at 19.5 µM unless noted) is 6.73% [at 0.16 µM] (inactive).

Turning to `COCCC(=O)N1C[C@H](OCc2ccccn2)[C@@H]2COC[C@@H]21`, the max activity (at 19.5 µM unless noted) was -16.7% [at 0.3 µM] (inactive).

Turning to `Oc1cccc(-c2nccn2-c2cccc(-c3ccn[nH]3)c2)c1`, under “at 19.5 µM unless noted”, the max activity is -6.88% [at 10 µM] (inactive).

Take `O=S(=O)(Cc1ccccc1)N1CC2CN(Cc3cccc(Cl)c3)CC2C1` (stereo not given): the max activity (at 19.5 µM unless noted) was 19.1% (inactive).

As to `Cc1ccccc1-c1ccc([C@H]2[C@@H](CO)N3C(=O)CN(C(=O)c4ccncc4)C[C@H]23)cc1`, the max activity (at 19.5 µM unless noted) is -12.2% [at 5 µM] (inactive).

With `CC(C)CNc1nc2c(cc1C(=O)NC(C)C)CCN(c1ccncn1)CC2`, for the setting “at 19.5 µM unless noted”, the max activity was -10.6% [at 5 µM] (inactive).

On to `O=C(Nc1ccccc1F)N1CCCCN2[C@H](C1)[C@H](c1ccc(/C=C/c3ccccc3)cc1)[C@@H]2CO`, for which, where the note is “at 19.5 µM unless noted”, the max activity was 13.2% (inactive).

In the case of `COc1ccccc1-c1ccc([C@@H]2[C@@H](CO)N3CCCCN(C(=O)c4cccnc4)C[C@@H]23)cc1`, under “at 19.5 µM unless noted”, the max activity was -4.65% [at 5 µM] (inactive).

As for `COc1ccccc1-c1ccc([C@@H]2[C@H](CO)N3CCCCN(C(=O)c4cccnc4)C[C@@H]23)cc1`, the max activity (at 19.5 µM unless noted) is 16.2% (inactive).

For `COc1ccccc1-c1ccc([C@@H]2[C@H]3CN(C(=O)c4cccnc4)CCCCN3[C@H]2CO)cc1`, for the setting “at 19.5 µM unless noted”, the max activity is 9.09% [at 0.16 µM] (inactive).

For `CCN1C(=O)CO[C@H]2CN(C(=O)c3cnc4ccccc4c3)C[C@@H]21`, the max activity (at 19.5 µM unless noted) was -7.5% [at 0.16 µM] (inactive).

Regarding `Cn1cnc2c1C(C(=O)O)CN(C(=O)c1ccsc1)C2` (stereo not given), the max activity (at 19.5 µM unless noted) was -15.3% [at 10 µM] (inactive).
